Assay results published in ChEMBL document CHEMBL4513216, “Probing the Open Global Health Chemical Diversity Library for Multistage-Active Starting Points for Next-Generation Antimalarials” (ACS Infect Dis, 2020).
In all, about 65,000 compounds went through this assay and about 2,100 (3.2%) showed an effect of 50% or more. The median lay at about -52%. The entries come from a sample that favours strong results as a whole.

Each molecule was assayed on Plasmodium falciparum (assay: Screen against P. falciparum Asexual Blood Stage (ABS), at 5uM). Settings: tested at 5 uM.
Assay type: functional, Dd2

Compound	INHIBITION [%]
CC(NC(=O)Cn1cc(-c2ccccc2)cn1)C1CC1 (stereo unspecified)	-158
CCn1cc2c(n1)CN(Cc1nccs1)CC2COCC1CC1 (stereo unspecified)	-9.1
Cc1cc(N(Cc2cccs2)C2CC2)n2nc(C(F)(F)F)nc2n1	67.3
CC(=O)N1CCCC2(C1)CN(C(=O)C1CCCCC1)CCO2 (stereo unspecified)	-104
Cc1cnc(CN(Cc2cccc(O)c2)CC2CC2)cn1	-23.7
COCC(Nc1ncnc2c1CCNCC2)c1ccccn1 (stereo unspecified)	-66.2
CC(C)c1cc(NC(=O)c2ccc(C(=O)NC(C)(C)C)cc2)[nH]n1	64
CCc1nc(CC(=O)N2CCn3c(CC)nnc3C2)cs1	52
CCC[C@@H]1CN(Cc2cc3c(cc2OC)OCCO3)C[C@H]1C(=O)O	-28.5
CN(C)S(=O)(=O)N1CC[C@]2(O)CCN(Cc3cccc(F)c3)C[C@@H]2C1	20.7
Cc1cnc(CCN(C)C(=O)c2cccc(C)c2O)s1	-152
CN(Cc1cccnc1)[C@@H]1CN(Cc2nccn2C)[C@@H]2CCCO[C@H]12	-13.9
Cn1ccnc1CN1C[C@@H](CN2CCC(CO)CC2)[C@@H](CO)C1	-1.49
CSCC(=O)NC1CCN(C(C)c2ccccc2)CC1 (stereo unspecified)	-27.6
NCC1Cc2cc(-c3cncc(C(=O)N4CCCCC4)n3)cc(F)c2O1 (stereo unspecified)	51.3
Cc1ccc(S(=O)(=O)N2CC[C@@H](O)C2)c(F)c1	-13.3
COc1cccc2c1OCC(C(=O)NCc1ncc3c(n1)CCC3)C2 (stereo unspecified)	-33
c1ccc(CN2CCC3(CC2)CN(c2ccccn2)CCO3)nc1	-67.1
CCc1[nH]c2c(CNC(=O)C3CCN(C)C3)cc(C)cc2c1C (stereo unspecified)	-5.66
Cc1cc(C)nc(N2CCCC(c3cccc(-n4ccnc4)n3)C2)n1 (stereo unspecified)	66.3
COCCC(=O)NC1CCN(CC2(c3cccc(F)c3)CCCC2)CC1	69.1
COc1ccc(C[C@H]2CN(Cc3ccoc3)CC[C@@H]2OC)cc1	64.8
CO[C@H]1CCN(Cc2nccs2)C[C@@H]1Cc1ccccc1	-25.6
O=C(c1ncccn1)N1C[C@H]2CCC[C@@]2(COc2ccccn2)C1	14.9

Compound	INHIBITION [%]
CNC(=O)c1cn2cc(-c3ccc(F)cc3)n(CC=C(C)C)c(=O)c2n1	39.1
Cn1nccc1-c1nc2c(cc1C(=O)O)CCN(C(=O)C1CC1)CC2	-73.9
CC(C)(C)c1nc(CN2CCC(c3nc4cc(Cl)ccc4o3)CC2)no1	-67.9
COCC1c2nnn(C)c2CCN1C(=O)CCc1cccc(OC)c1 (stereo unspecified)	-85.3
CCN(CC)Cc1nc2c(o1)CN(S(=O)(=O)c1cccs1)C2	-61.5
Cc1ccc(C(=O)NCc2cc(F)ccc2N2CCCN(C)CC2)o1	34.9
CC(C)c1nnc2n1CCN(C(=O)c1cc(Cl)c[nH]1)C2	5.02
COCCn1cnc2ccc(NC(=O)C3CC3)cc2c1=O	-76
CCS(=O)(=O)N1CCCC2(COCCN(c3ccccn3)C2)C1 (stereo unspecified)	-1.4
CC(=O)N[C@@H]1CN(C2CCN(c3cccc(C)c3C)CC2)C[C@H]1C(C)C	57.7
CCN(CC)S(=O)(=O)N1C[C@@H](O)[C@H](Oc2cccc(F)c2)C1	-6.79
CCOCc1nc2c(c(N(C)Cc3nonc3C)n1)CCNCC2	47.4
C/C(NC(=O)c1ccco1)=C1/C(=O)C[C@@H]2[C@H]1C2(C)C	-86.3
OCC1CCCCN1CCn1ccnc1-c1nc2ccccc2[nH]1 (stereo unspecified)	13.2
CC(C)c1noc(CN2CCN(C(=O)c3cccnc3O)CC2)n1	-63.3
Cc1ccc(CN2CCn3c(CNS(C)(=O)=O)nnc3C2)s1	-30.1
COc1ccccc1N1CCC(CNS(=O)(=O)c2cccs2)C1 (stereo unspecified)	7.44
CC(O)CN1CCC(CNCc2cccc(OC(C)C)c2)CC1 (stereo unspecified)	62.4
CC(=O)N1CCC(NCc2cccnc2N(C)Cc2ccccc2)CC1	-57.8
CC1CCC(n2cc3nc(N)[nH]cc-3c2=O)CC1 (stereo unspecified)	-68.9
CC(=O)N1CCC2(C1)c1ccccc1S(=O)(=O)N2C (stereo unspecified)	-56.8
COc1nc2ccn(CCc3cnccn3)c(=O)c2cc1C#N	-11.9
O=C(O)[C@@H]1CN(C(=O)Cc2ccccc2Cl)C[C@H]1C1CC1	-94
Cc1c[nH]nc1C1CCCN1Cc1ccncc1 (stereo unspecified)	-8.01

Compound	INHIBITION [%]
O=C(NCc1cc[nH]n1)NCC(O)c1ccc(F)cc1 (stereo unspecified)	3.65
COc1ccc(C2=CCN(C(=O)CN(CC(N)=O)C(C)C)CC2)cc1	-68.8
Cc1cc(C)n(CC2CCCCN2CC(=O)Nc2c(C)n[nH]c2C)n1 (stereo unspecified)	-116
O=C(C1CC1)N1CC[C@H](c2nc3ccccc3o2)C1	50.1
Cc1cc(C)c(Cn2cncn2)cc1CN1CCC(CN)C1 (stereo unspecified)	69
COc1ncccc1CNCc1c(C(C)C)nn(C)c1Cl	51.7
CCOCC1CCN(C(=O)Nc2ccc3c(c2)CCCO3)C1 (stereo unspecified)	-50.7
CC(NC1CCN(CCS(C)(=O)=O)CC1)c1cnn(C(C)C)c1 (stereo unspecified)	-83.1
CN(C)S(=O)(=O)N1CCCC(c2cccc(Cc3ccc(F)cc3)n2)C1 (stereo unspecified)	-107
Cn1cc([C@@H]2CN(S(=O)(=O)c3cccnc3)C[C@H]2N)c2ccncc21	-21.6
Cc1ccc2nc(CN3CCCCC3CCn3cccn3)cn2c1 (stereo unspecified)	-63.2
CN(CC(=O)Nc1cnn(-c2ccccc2S(C)(=O)=O)c1)C1CC1	-85.55
CN(CCN1CCOC1=O)CC(=O)Nc1ccc(Cl)c(C(F)(F)F)c1	-56.7
CN(C)C(=O)CN1CCC(c2cncc(-c3cccc(Cl)c3)n2)CC1	-53.1
Cc1ccc(N2CCC3(CCCN(C(=O)c4cccnc4)C3)C2)nn1 (stereo unspecified)	-0.21
COCCNC(=O)Nc1ccc(-n2cncn2)c(F)c1	-29
COc1cccc(CN2CCCCC2CN2CCOCC2)c1F (stereo unspecified)	4.8
CN1CCC2(Cc3ccccc3CN(C(=O)CCN)C2)C1 (stereo unspecified)	-100
COc1ccc(OCCN(C)c2cc(C)nc(N)n2)cc1	63.7
Cc1cc2ccccc2n1CCC(=O)N1CCCC(O)(CN(C)C)CC1 (stereo unspecified)	55.2
CN1CC2(CCCN(c3nc(N)nc4c3CCCC4)C2)OC1=O (stereo unspecified)	-29.7
COc1c(CNC2CCN(c3ccccn3)CC2)c(C(C)C)nn1C	1.28
COC(=O)c1cccc(S(=O)(=O)NCC(c2ccco2)N2CCCC2)c1 (stereo unspecified)	19.7
